The sample as a whole holds a higher share of hits than the screen did.
miR-122 inh = miR-122 sensor activation; Huh7 psiCHECK-miR122 Renilla luciferase sensor, 48 h; activation, % at 12.5 µM; 340,000 compounds, 0.14% hits; AID 623901;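 active means mean activation of 30% or more, with every replicate also reaching 30%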;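 further: higher luciferase signal means stronger suppression of miR-122 activity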
Each line names hits and unclear results; the compound was inactive in the other large screens.

O=P(Nc1ccccc1)(Nc1ccccc1)Oc1ccc(Cl)cc1	none
CCCCn1nnnc1C(c1cccc(OC)c1OC)N1CCC2(CC1)C(=O)NCN2c1ccccc1 (stereo not given)	none
COc1ccc2c(c1)c(CCN)c(C)n2Cc1ccccc1	miR-122 inh 51.6
O=C1NC(=O)C(CCc2ccncc2)(Cc2cccc(Cl)c2Cl)C(=O)N1c1ccc(Br)cc1 (stereo not given)	none
CC12CCC3C(CCC4(O)CC(O)CCC34C=O)C1(O)CCC2C1=CC(=O)OC1 (stereo not given)	none
c1ccc(-c2cc(-c3ccccc3)[n+](-c3ccccc3)c(-c3ccccc3)c2)cc1	miR-122 inh 59.2
